# Menin MLL FP TR = inhibitors of human menin-MLL interaction, mutant MLL peptide. O00255. Menin + Texas Red MLL mutant peptide, fluorescence polarization. Potency, µM (titrated, usually from 61.6 µM), for inactives: top-dose FP activity change, negative = inhibition, usual class: inhibitors. actives 0.23% (n = 270,000). AID 1768; active = well fitted inhibition curve with a large enough effect in the polarisation, with a control signal flat, not every such curve was filed as active; inconclusive = small, poorly fitted or top-dose-only effect, or effect the other way, or a change in a side signal; inactive = no such curve, though single readings can be large or run the other way; the % refers to the polarisation; also: potency is read from the fitted curve at half-maximal effect; % of control where 0% means no effect
# MLL CXXC-DNA inh = inhibitors of human MLL CXXC domain-DNA interaction. Q03164. MLL-CXXC / FITC-HOXA9 DNA fluorescence polarization. Potency, µM (highest dose often 115 µM), for the others: at the top dose activity change, negative = inhibition, actives largely listed as inhibitors. actives 0.037% (n = 290,000); active = well fitted inhibition curve with a large enough effect in the polarisation, with a control signal flat, not every such curve was filed as active; inconclusive = small, poorly fitted or top-dose-only effect, or effect the other way, or a change in a side signal; inactive = no such curve, though single readings can be large or run the other way; the % refers to the polarisation; also: potency is read from the fitted curve at half-maximal effect
#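 Steps: dispense CXXC domain solution (7 uM) → pin compounds or unlabeled HOX-A9 DNA control → 5 min ambient → add FLSN-HOX-A9 solution (50 nM) → spin → 30 min ambient → fluorescence polarization. Tris pH 7.5/NaCl/DTT/BSA buffer.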
# Menin MLL FP FL = inhibitors of human menin-MLL interaction, wild-type MLL peptide | FP activity change, % at 61.4 µM | 290,000 tested, under 10 active | Fluorescence polarization, fluorescein-MLL peptide displacement from menin; active = well fitted curve in the direction sought with a large enough effect in the polarisation, not every such curve was filed as active; inconclusive = small, poorly fitted or top-dose-only effect, or effect the other way, or a change in a side signal; inactive = no such curve, though single readings can be large or run the other way; the % refers to the polarisation; also: % of control where 0% means no effect
# ClpP mod = qHTS Assay for Activators of ClpP; Potency, µM (doses to about 57.5 µM), without a hit: at the top dose activity change, negative = active; purified B. subtilis ClpP, FRET peptide cleavage, 20 min; actives 1.9% (n = 340,000); active = well fitted falling curve with a large enough effect; inconclusive = small, poorly fitted or top-dose-only effect; inactive = no such curve, though single readings can be large or run the other way; also: potency is read from the fitted curve at half-maximal effect; the source files actives as falling curves though it sought activators and does not explain the sign; nearly all actives have a fitted effect of over 65% in size
#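 FRET quenching reversal measured ClpP activation: 10 microg/mL B. subtilis ClpP at pH 8 with the FRET-FV decapeptide, read at 430 nm after 320 nm excitation. The 20-min minus 0-min signal was scaled between DMSO/no-enzyme wells and ADEP (5.8 microM final).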
# p53 reactivator = mutant p53 re-activation in reporter cells | actives 0.063% (n = 320,000) | Potency, µM (titrated, usually from 92.2 µM), inactives show at the top dose activity change, positive = activation, usual class: activators | AID 504706 | H1299 p53-A138V BP100-luciferase reporter, luminescence, 24 h; also: potency is read from the fitted curve at half-maximal effect; % of control where 0% means no effect; nearly all actives have a fitted effect of over 45% in size
#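 p53-null H1299 cells stably carrying temperature-sensitive p53-A138V and a BP100-luciferase reporter were pinned with compounds (4-point, 1:5 series) and held 24 hrs at 37 deg C. Luminescence was read 10 min after detection reagent.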
# MLL CXXC FP-Fl = disrupts human MLL CXXC domain binding to DNA | shares compounds with MLL CXXC-DNA inh | MLL CXXC-DNA binding, fluorescein FP | Potency, µM (top dose mostly 345 µM), for the others: top-dose activity change, negative = inhibition, hits mostly inhibitors | actives 70% (n = 200) | AID 624160; also: potency is read from the fitted curve at half-maximal effect; nearly all actives have a fitted effect of over 80% in size
# MLL CXXC TxRed = disrupts human MLL CXXC domain binding to DNA, Texas Red; AID 624161; actives 40% (n = 200); MLL CXXC-DNA binding, Texas Red fluorescence polarization; Potency, µM (highest dose often 345 µM), for the others: top-dose activity change, negative = inhibition, usual class: inhibitors; shares compounds with MLL CXXC-DNA inh; also: potency is read from the fitted curve at half-maximal effect; % is scaled to controls: 0 for no effect and ±100 for the full control effect; nearly all actives have a fitted effect of over 75% in size
# MLL CXXC TRF = inhibitors of human MLL CXXC domain-DNA interaction, HTRF format | actives 30% (n = 210) | shares compounds with MLL CXXC-DNA inh | MLL CXXC-DNA binding, HTRF, biochemical | Potency, µM (titrated, usually from 172 µM), inactives show at the highest dose activity change, negative = inhibition, most hits filed as inhibitors | AID 624162; also: % is scaled to controls: 0 for no effect and ±100 for the full control effect; nearly all actives have a fitted effect of over 80% in size
# ClpP inh valid = Bacillus subtilis ClpP inhibition, validated hit; shares compounds with ClpP mod; Potency, µM (doses to about 57.5 µM), without a hit: top-dose activity change, negative = inhibition, hits mostly inhibitors; actives 40% (n = 470); purified B. subtilis ClpP, FRET-FV substrate cleavage, 20 min; AID 743245; also: potency is read from the fitted curve at half-maximal effect; % is scaled to controls: 0 for no effect and ±100 for the full control effect; nearly all actives have a fitted effect of over 70% in size
# An asterisk follows results filed as active; ? = inconclusive; . = no result shown. Shown is part of a subset that was picked to be rich in hits. Unless noted, calls follow the shape of the dose curve; as a rule, active = well fitted curve in the direction sought with a large enough effect; inconclusive = small, poorly fitted or top-dose-only effect, or another doubt; inactive = no such curve, though single readings can be large; an effect the other way counts as inactive or inconclusive.
SMILES,Menin MLL FP TR,MLL CXXC-DNA inh,Menin MLL FP FL,ClpP mod,p53 reactivator,ClpP inh valid,others
CCCCCc1cc(O)c2c(c1)OC(C)(C)C1CC=C(C)CC21 (stereo not drawn),17%,1%,1,.,.,.,
Nc1c(C(=O)NCc2ccco2)c2nc3ccccc3nc2n1CCN1CCOCC1,0%,-4%,1,10µM*,-2%,22µM*,
CC1(C)C(C(=O)O)N2C(=O)CC2S1(=O)=O (stereo not drawn),?,.,-3,.,.,.,
CCCCCn1c(N)c(C(=O)NCCN2CCOCC2)c2nc3ccccc3nc21,-4%,-8%,7,8.9µM*,-25%,24µM*,
Nc1c(C(=O)OC2CCCCC2)c2nc3ccccc3nc2n1CC1CCCO1 (stereo not drawn),-8%,-8%,1,45%,?,?,
Cc1cc(/C=C2\C(=O)NC(=O)N(c3cccc(F)c3)C2=O)c(C)n1-c1cc(C(=O)O)cc(C(=O)O)c1,4%,16µM*,4,.,-2%,.,MLL CXXC FP-Fl=89µM*;MLL CXXC TxRed=?;MLL CXXC TRF=122µM*
Nc1c(C(=O)NCCCc2ccccc2)c2nc3ccccc3nc2n1Cc1cccs1,.,10%,11,?,-9%,.,
Cc1ccc2c(c1)cc(C(=O)Nc1ccccc1C)n2C,.,.,.,34%,.,?,
CCn1c(P(C)(=O)O)nc2cc(NC(=O)c3ccccc3F)ccc21,-2%,-6%,1,.,1%,.,
CCN(CC)c1ccc(CC2C(=O)N(C)C(=O)N(C)C2=O)cc1,?,18%,?,8.9µM*,1%,.,
Cc1cc(/C=C/c2cccc3sc(C)[n+](CCCCI)c23)ccc1N(CCCl)CCCl,.,.,.,2%,.,.,
CCOCCCn1c(N)c(C(=O)Nc2sc3c(c2C(=O)OC)CCCC3)c2nc3ccccc3nc21,?,5%,?,5%,-6%,.,
Cc1cc(NC(=O)CSc2nc3c([nH]c4ccccc43)c(=O)n2-c2ccc(Cl)cc2)no1,.,.,.,37%,.,-19%,
CCOc1cc(OP(=S)(OC)OC)nc(CC)n1,-8%,.,-7,.,.,.,
CNC(=S)S,16%,.,0,.,.,.,
CN(C)P(=O)(C(Cl)=C(N1CCCCC1)N1CCCCC1)N(C)C,-14%,-5%,1,1%,32µM*,.,
CCC(CO)NC(=O)[C@@H]1C=C2c3cccc4[nH]cc(c34)C[C@H]2N(C)C1 (stereo partly drawn),-17%,35µM*,?,.,.,.,MLL CXXC FP-Fl=159µM*;MLL CXXC TxRed=?;MLL CXXC TRF=24%

# Screens: PubChem BioAssay, National Center for Advancing Translational Sciences (NCATS)
